Test results from PubChem BioAssay (NCATS).
Records with an inconclusive call do not appear. The source made the active and inactive calls. Calls come from the whole dose curve; tested in HEK293 reporter line.

Tests used:
[1] = qHTS for Inhibitors of the Functional Ribonucleoprotein Complex (vRNP) of Lassa (LASV) Arenavirus: LASV Primary Screen - GLuc reporter signal (AID 1347082); conditions: LASV minigenome vRNP, Gaussia luciferase reporter; series mostly up to 57.5 µM; note: nearly all actives have a fitted effect of over 60% in size
[2] = qHTS for Inhibitors of the Functional Ribonucleoprotein Complex (vRNP) of Lassa (LASV) Arenavirus: Viability assay - alamar blue signal for LASV Primary Screen (AID 1347083); conditions: cell viability, alamar blue fluorescence (LASV minigenome counter-screen); series mostly up to 57.5 µM; note: nearly all actives have a fitted effect of over 80% in size
[3] = qHTS for Inhibitors of the Functional Ribonucleoprotein Complex (vRNP) of Lymphocytic Choriomeningitis Arenaviruses (LCMV): Viability assay - alamar blue signal for LCMV Primary Screen (AID 1347085); conditions: alamar blue viability counter-screen, LCMV vRNP screen cells; series mostly up to 57.5 µM; note: nearly all actives have a fitted effect of over 80% in size

Measured: Potency

CN1CCN(c2cc3c(cc2F)c(=O)c(C(=O)O)cn3-c2ccc(F)cc2)CC1
inactive: all assays above

CCC(C(=O)OCCOCCN(CC)CC)c1ccccc1 (stereo not given)
inactive: all assays above

Cc1c(C)n(Cc2ccccc2)c2ccc(C(=O)OCCN(C)C)cc12
inactive: all assays above

O=C(NCC1CN(c2ccc(N3CCOCC3=O)cc2)C(=O)O1)c1ccc(Cl)s1 (stereo not given)
inactive: all assays above

CC(C)N=C(N)/N=C(\N)Nc1ccc(Cl)cc1
inactive: all assays above

NS(=O)(=O)c1cc(C(=O)O)c(NCc2ccco2)cc1Cl
inactive: all assays above

Cc1nc2sccn2c(=O)c1CCN1CCC(=C(c2ccc(F)cc2)c2ccc(F)cc2)CC1
inactive: all assays above

CCCCCCCC/C=C\CCCCCCCCN
inactive: all assays above

CCOC(=O)C(=O)c1csc(NC=O)n1
inactive: all assays above

O=C(O)Cn1c(C(=O)Nc2nc(-c3ccccc3Cl)cs2)cc2ccccc21
inactive: all assays above

N#Cc1cc(NC(=O)C(=O)O)c(Cl)c(NC(=O)C(=O)O)c1
inactive: all assays above

C[C@@H]1C[C@H]2[C@@H]3CCC4=CC(=O)C=C[C@]4(C)[C@@]3(F)[C@@H](O)C[C@]2(C)[C@H]1C(=O)CO
inactive: all assays above

C[C@@H]1CCN(C(=O)[C@H](CCCN=C(N)N)NS(=O)(=O)c2cccc3c2NC[C@H](C)C3)[C@@H](C(=O)O)C1
inactive: all assays above

Cc1cc(O)c(C(C)C)cc1Cl
inactive: all assays above

c1ccc(CN(CC2=NCCN2)c2ccccc2)cc1
inactive: all assays above

OCc1cc(C(O)CNCCCCCCOCCCCc2ccccc2)ccc1O (stereo not given)
inactive: all assays above

C/C=C(/C(=C/C)c1ccc(O)cc1)c1ccc(O)cc1
inactive: all assays above

Nc1ccc(C(=O)NCC(=O)O)cc1
inactive: all assays above

CCCC(C(=O)OCCN(CC)CC)(c1ccccc1)c1ccccc1
inactive: all assays above

O=C(Nc1ccccc1)OCC(CN1CCCCC1)OC(=O)Nc1ccccc1 (stereo not given)
inactive: all assays above

CCOC(=O)c1cc(=O)c2c(OCC(COc3cccc4oc(C(=O)OCC)cc(=O)c34)OC(=O)[C@@H](N)CCCCN)cccc2o1
inactive: all assays above

CC(C)C[C@@H]1[C@H](c2ccccc2)OC(=O)N1CCCN1CCCCCC1
inactive: all assays above

Cc1ccc(C(=O)Oc2ccc(C(O)CNC(C)(C)C)cc2OC(=O)c2ccc(C)cc2)cc1 (stereo not given)
inactive: all assays above

CC1(C)CO[C@@H](CC(=O)O)CN1
inactive: all assays above

Cc1ccc(/C(=C\CN2CCCC2)c2ccccn2)cc1
inactive: all assays above

O=C(OCC(COC(=O)c1cccnc1)(COC(=O)c1cccnc1)COC(=O)c1cccnc1)c1cccnc1
inactive: all assays above

CCOC(=O)CN1CCCC1=O
inactive: all assays above

Clc1ccc(C(Cn2ccnc2)OCc2ccsc2Cl)c(Cl)c1 (stereo not given)
inactive: all assays above

CCCCc1cc2ccccc2c(OCCN(C)C)n1
inactive: all assays above

C=C1C(=C/C=C2\CCC[C@]3(C)[C@@H]([C@H](C)/C=C/[C@@H](O)C4CC4)CC[C@@H]23)C[C@@H](O)C[C@@H]1O
inactive: all assays above

CN1CCCN=C1COC(=O)C(O)(c1ccccc1)C1CCCCC1 (stereo not given)
inactive: all assays above

C[C@@H]1C[C@H]2[C@@H]3CCC4=CC(=O)C=C[C@]4(C)[C@@]3(F)[C@@H](O)C[C@]2(C)[C@@]1(O)C(=O)COC(=O)c1ccncc1
inactive: all assays above

CC(C)(C)c1ccc(C(=O)CCCCl)cc1
inactive: all assays above

CC1=C(C(=O)OC(C)C)C(c2cccc([N+](=O)[O-])c2)C(C(=O)OC2CN(C(c3ccccc3)c3ccccc3)C2)=C(N)N1 (stereo not given)
inactive: all assays above

CCC(=O)c1ccc(O)cc1
inactive: all assays above

CCOc1ccc(NC(C)=O)cc1
inactive: all assays above

O=C(O)Cc1ccc(CCNS(=O)(=O)c2ccc(Cl)cc2)cc1
inactive: all assays above

CCN(CC)CCOC(=O)C(c1ccccc1)c1ccccc1
inactive: all assays above

CC1(C)OC[C@@H](COC(=O)CCc2ccc(OC[C@@H](O)CNCCNC(=O)N3CCOCC3)cc2)O1
inactive: all assays above

C#CCN(C)CCCOc1ccc(Cl)cc1Cl
inactive: all assays above
